# Test results published in PubChem BioAssay.
# Active and inactive are the calls of the source.
# Tests used:
# Albumin (Bos taurus) = Albumin (Bos taurus) (UniProt P02769); experiment: bovine serum albumin binders on microarray, profiling panel, artefact control for SMM control protein annotation, biochemical, small-molecule microarray, Alexa647 label, 635/667 nm fluorescence (AID 1118); details: BSA-A647 binding, fluorescence 635 nm, higher = more signal;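 note: score merges 667 nm emission intensity and signal-to-noise per printed compound spot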
# Sequence of Albumin (Bos taurus) (P02769 whole entry, looked up): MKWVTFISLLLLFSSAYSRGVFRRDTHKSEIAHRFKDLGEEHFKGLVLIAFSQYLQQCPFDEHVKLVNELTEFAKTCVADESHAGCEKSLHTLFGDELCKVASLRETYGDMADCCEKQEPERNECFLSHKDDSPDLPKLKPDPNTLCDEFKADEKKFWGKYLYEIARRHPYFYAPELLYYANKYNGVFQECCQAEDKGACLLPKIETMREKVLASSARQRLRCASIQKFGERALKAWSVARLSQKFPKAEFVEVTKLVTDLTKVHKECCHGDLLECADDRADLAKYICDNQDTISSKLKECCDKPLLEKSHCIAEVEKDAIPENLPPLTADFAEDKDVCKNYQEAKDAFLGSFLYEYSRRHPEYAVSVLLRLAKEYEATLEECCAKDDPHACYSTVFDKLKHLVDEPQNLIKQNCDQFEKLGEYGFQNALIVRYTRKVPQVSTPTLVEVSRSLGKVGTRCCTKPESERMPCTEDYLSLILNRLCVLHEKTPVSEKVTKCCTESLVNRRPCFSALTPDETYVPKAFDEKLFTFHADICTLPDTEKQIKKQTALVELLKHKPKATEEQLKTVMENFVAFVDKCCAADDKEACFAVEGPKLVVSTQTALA
# [1] = small-molecule microarray binders of probe aXIP, primary screen, biochemical, NeuroSMM set, 635/667 nm fluorescence (AID 1119); details: higher = more signal, called active from +8 up or from −8 down;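 note: probe is the protein aXip251-270 applied at 1 µg/mL to compound-printed slides; binding of probe to printed compounds measured as 667 nm fluorescence plus signal to noise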
# [2] = small-molecule binders of probe aNOTCH3, primary screen, biochemical, small-molecule microarray, 635/667 nm fluorescence (AID 1120); details: higher = more signal;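 note: probe is a biotin-tagged antibody raised against NOTCH3 rather than NOTCH3 protein; score merges spot fluorescence near 667 nm with spot signal to noise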
# [3] = small-molecule binders of probe aNOTCH2, primary screen, biochemical, small-molecule microarray, 635/667 nm fluorescence (AID 1121); details: higher = more signal;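 note: score merges feature fluorescence read at 667 nm with its signal to noise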
# [4] = biological target: Carbonic anhydrase 2 (Homo sapiens) (UniProt P00918); experiment: CAII small-molecule binders, profiling panel, biochemical, small-molecule microarray, Alexa647-labelled CAII (AID 1122); details: CAII-A647 binding fluorescence, higher = more signal
# [5] = COS7 lysate on small-molecule microarray, probe aHis, 635 nm (AID 1123); details: COS7 cell lysate, fluorescence, higher = more signal;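 note: z-score combines 667nm fluorescence intensity with signal-to-noise per printed compound spot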
# [6] = compound binding in COS7 lysate, probe aLAP1, primary screen, cell lysate, small-molecule microarray (AID 1124); details: probe aLAP1, fluorescence, higher = more signal;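 note: lysate comes from COS7 cells expressing LAP1 and is applied at 0.3 µg/mL; score merges spot fluorescence near 667 nm with signal-to-noise over triplicate slides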
# Sam68 (KHDRBS1) = experiment: Sam68 small-molecule binders, primary screen, biochemical, small-molecule microarray, 635 nm fluorescence (AID 1125); details: small-molecule microarray binding, higher = more signal;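 note: score merges 667 nm channel intensity with signal to noise over triplicate slides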
# [7] = tested on: Chordin-like protein 2 (CHRDL2); experiment: CHRDL2 small-molecule binders, primary screen, biochemical, small-molecule microarray, 635 nm fluorescence (AID 1126); details: small-molecule microarray binding, fluorescence 635 nm; higher = more signal;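 note: printed compound slides probed with Chrdl2 protein at 4 µg/mL for 1 h at 4 C; score merges 667 nm emission intensity with signal to noise over three replicate slides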
# [8] = biological target: Concanavalin-A (Canavalia ensiformis) (UniProt P02866); experiment: ConA small-molecule binders, primary screen, artefact control for SMM control protein annotation, biochemical, small-molecule microarray, Alexa647 label, 635 nm (AID 1127); details: ConA-A647 binding fluorescence, higher = more signal;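 note: z combines 667 nm emission intensity with signal-to-noise across three replicate slides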
# Sequence of Concanavalin-A (Canavalia ensiformis) (P02866 whole entry, looked up): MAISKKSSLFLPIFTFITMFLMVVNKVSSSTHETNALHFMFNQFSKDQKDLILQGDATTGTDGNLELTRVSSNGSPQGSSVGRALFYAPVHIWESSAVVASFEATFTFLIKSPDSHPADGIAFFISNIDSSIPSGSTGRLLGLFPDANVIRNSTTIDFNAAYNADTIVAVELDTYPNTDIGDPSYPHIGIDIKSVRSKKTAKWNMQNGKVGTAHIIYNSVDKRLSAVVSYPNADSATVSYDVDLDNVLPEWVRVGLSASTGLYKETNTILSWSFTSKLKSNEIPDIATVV
Structure (SMILES),composite z-score (Albumin (Bos taurus)),composite Z-score [1],composite z-score [2],composite z-score [3],composite z-score [4],composite z-score [5],composite z-score [6],composite z-score (Sam68 (KHDRBS1)),composite z-score [7],composite z-score [8]
COC(=O)Cn1c(C(=O)N(C)C)cc2c1C[C@H]1CN(C(=O)c3ccccc3)[C@@](Cc3ccc(OC)cc3)(C(=O)OC)[C@@H]21,0.938,-0.945 (inactive),0.332,-0.037,0.845,3.28,-0.0169,1.08,-0.108,0.812
CC1(C)OC[C@@]23C=C(Br)[C@@H](C[C@H]12)[C@@]1(CO1)C3=O,-0.172,0.0315 (inactive),0.0824,-0.189,-0.0169,-0.0842,-0.0515,0.107,0.467,0.262
C=CC[C@@]1(C(=O)O)N=C(c2ccc(OCCCO)cc2)O[C@@H]1c1ccccc1CN=[N+]=[N-],0.557,-0.632 (inactive),0.0991,-0.147,0.596,1.9,0.0424,0.826,0.439,1.05
CC(=O)n1cc(C(O)C2C=CC3C(=O)N(c4ccccc4)C(=O)C3N2Nc2ccccc2F)c2ccccc21 (stereo not given),0.332,0.169 (inactive),-0.189,-0.162,0.754,1.84,0.386,0.505,-0.997,0.76
CC(C)c1ccc(NN2C(C(O)C(C)C)C=CC3C(=O)N(c4ccccc4)C(=O)C32)cc1 (stereo not given),1.07,0.349 (inactive),0.761,0.353,0.615,2.89,1.43,1.31,-0.256,1.2
COc1ccc([Si](C)(C)[C@@H]2[C@@H](CCO)O[C@]3(C(=O)N(Cc4ccccc4)c4ccc(N5C(=O)c6ccccc6Oc6ccccc65)cc43)[C@H]2C)cc1,0.208,0.304 (inactive),-0.192,-0.155,-0.0035,0.981,-0.0345,-0.809,-1.36,0.718
C=CCC(OC(C)=O)[C@@H]1[C@@H](N(Cc2cccc3ccccc23)C(=O)c2cccc3ccccc23)c2cc(OCCCO)ccc2N1C(=O)Cc1ccc2ccccc2c1 (stereo not given in full),-0.351,-0.745 (inactive),-0.128,-0.147,-0.272,-0.331,-0.397,-0.0418,0.295,-0.508
CC(=O)NCCCC[C@@H]1NC(=O)[C@H]2C[C@@H](C(=O)NCCCCCC[N+](C)(C)C)[C@@H](c3ccc(O)cc3)N2C1=O,0.596,0.285 (inactive),-0.0057,-0.0556,0.676,2.2,0.527,1.17,1.4,0.682
COC(=O)C(CC#Cc1ccc2c(c1)[C@]1(C(=O)N2)[C@H](c2ccc(O)cc2)N2[C@H](c3ccccc3)[C@H](c3ccccc3)OC(=O)[C@H]2[C@@H]1C(=O)N1CCc2cc(OC)c(OC)cc2C1)C(=O)OC,-0.1,0.33 (inactive),0.0032,-0.125,0.366,1.72,1.05,1.32,0.64,1.12
COC(=O)[C@@]1(Cc2ccc(F)cc2)[C@H]2c3cc(C(=O)N(C)C)n(CCN4CCOCC4)c3C[C@H]2CN1C(=O)c1ccccc1,0.851,-0.34 (inactive),0.296,0.739,0.39,2.08,0.0192,-0.0247,-0.361,0.618
COc1cc2c(cc1O)C(c1ccc(CN3CCCC3)cc1)N(Cc1cccc(OC(F)(F)F)c1)CC2 (stereo not given),0.771,0.339 (inactive),-0.0795,-0.207,0.546,1.72,0.637,0.658,0.73,-0.328
COCCOC(=O)N1C(=O)[C@@]2(c3cc(C#CCCO)ccc31)[C@H](C(=O)N1CCc3cc(OC)c(OC)cc3C1)[C@H]1C(=O)O[C@H](c3ccccc3)[C@H](c3ccccc3)N1[C@@H]2c1ccccc1OCCO,0.357,0.471 (inactive),0.285,0.0401,0.422,1.2,1.01,1.32,0.855,1.13
CCOC(=O)C1=CCC(c2cc3ccccc3[nH]2)N(S(=O)(=O)c2ccccc2[N+](=O)[O-])C1 (stereo not given),0.476,4.63 (inactive),0.051,-0.188,0.674,2.37,0.375,0.644,0.0846,0.558
CCCC=C(CCC)[C@@H](NS(=O)(=O)c1ccc(Cl)cc1)c1ccccc1,0.046,-0.0223 (inactive),-0.056,0.194,0.281,0.829,1.28,0.127,-0.845,0.205
O=C1c2ccccc2[C@@]2(Cc3ccccc3N(Cc3ccccc3)C2=O)[C@H](c2ccc(CO)cc2)N1Cc1ccccc1,-0.819,0.225 (inactive),-0.132,-0.125,0.19,-0.137,0.407,-0.42,-0.845,-0.571
COC(=O)c1c(CC[C@@H](CO)NC(=O)N[C@@H](Cc2ccccc2)Cn2cc(-c3cncn3C)nn2)oc(C(C)=O)c1C(=O)OC,0.979,0.047 (inactive),0.212,-0.144,0.648,1.95,0.512,1.21,-0.722,1.07
COc1ccc(C#Cc2ccc3c(c2)[C@]2(C(=O)N3)[C@H](C(=O)Nc3nc4ccccc4s3)[C@H]3C(=O)O[C@H](c4ccccc4)[C@H](c4ccccc4)N3[C@@H]2c2ccc(OCCO)cc2)cc1,0.789,0.403 (inactive),0.109,-0.0486,0.622,2.46,0.816,1.31,0.254,1.17
COc1ccc(CC[C@H](O)c2cccc(OCC(=O)OC(C)(C)C)c2)cc1,0.625,0.0178 (inactive),-0.0014,-0.0876,0.29,1.34,0.341,1.33,0.723,1.2
CCOC(=O)C[C@H]1[C@H](OC(=O)c2cc3ccccc3oc2=O)[C@@H](NC(=O)C2CCCCC2)c2cc(OCCCO)ccc2N1C(=O)Cc1ccc(OC)cc1,0.259,0.127 (inactive),1.41,-0.0111,0.51,0.988,0.319,0.736,0.328,-0.146
N#Cc1ccc(C(O)C2C=CC3C(=O)N(c4ccccc4)C(=O)C3N2Nc2ccc([N+](=O)[O-])cc2)cc1 (stereo not given),0.895,0.453 (inactive),0.0749,0.0912,0.748,2.45,1.05,1.28,-0.558,1.23
C=CCC(OC(C)=O)[C@@H]1[C@@H](N(Cc2cc3ccccc3o2)C(=O)c2cccc3ccccc23)c2cc(OCCCO)ccc2N1C(=O)c1ccc2ccccc2c1 (stereo not given in full),0.163,-0.73 (inactive),-0.0647,-0.0906,0.229,0.542,-0.177,-0.0368,0.556,-0.259
O=C(NCCO)C1=C[C@H](Oc2ccccc2I)[C@@H](O)[C@H](NCc2ccc(F)cc2)C1,-1.89,-0.48 (inactive),-0.161,-0.14,-0.934,-0.809,1,-0.285,-0.0242,-1.83
C=CC[C@@]1(C(=O)N(C)C)N=C(c2ccc(OCCCO)cc2)O[C@@H]1c1ccccc1,0.434,-0.593 (inactive),0.315,0.182,0.644,2.59,1.01,-0.108,0.0028,0.148
Cc1ccc(S[C@]2(C(=O)NCC(F)(F)F)CC(=O)N(C3CCCCC3)[C@@H]2c2ccc(CO)cc2)cc1,0.344,0.399 (inactive),-0.161,-0.11,0.702,2,0.298,0.626,-0.339,-0.123
COC(=O)[C@@]1(Cc2ccccc2CN=[N+]=[N-])COC(c2ccc(OCCCO)cc2)=N1,0.426,0.978 (inactive),-0.425,-0.0959,0.0365,2.27,-0.365,0.424,-2.4,-1.38
[N-]=[N+]=NCc1ccccc1C[C@]1(C(=O)NCc2ccccc2)N=C(c2ccc(OCCCO)cc2)O[C@H]1c1ccccc1CN=[N+]=[N-],0.735,0.597 (inactive),0.192,0.0522,0.727,2.67,0.478,0.839,-0.324,0.958
NC(=O)N1C(=O)C2C(C1=O)C1C=C(CCCO)C2C(c2ccc(CN3CCCC3)cc2)N1Cc1cccc(OC(F)(F)F)c1 (stereo not given),0.0639,0.463 (inactive),0.0142,-0.0148,0.203,0.904,0.0715,0.64,0.681,-0.171
CC(C)C[C@@H]1NC(=O)C([C@@H](C)OCc2ccccc2)NC(=O)[C@@]23C(=O)N[C@@H](Cc4ccccc4)C2[C@H](C)[C@@]2(C)O[C@H]2C3/C=C/CC/C=C/CNC1=O (stereo not given in full),0.438,-0.0807 (inactive),-0.0647,-0.128,0.469,0.73,0.184,1.34,0.554,0.329
O=C1C2C=CC(C(O)C(c3ccccc3)c3ccccc3)N(Nc3ccccc3)C2C(=O)N1c1ccccc1 (stereo not given),0.876,0.312 (inactive),0.278,-0.0633,0.619,2.17,0.0595,1.3,-0.236,0.942
COc1ccc(NC(=O)O[C@H]2[C@H](OC(=O)Nc3ccc4c(c3)OCO4)[C@H](OC(=O)Nc3ccc4c(c3)OCO4)[C@@H](OC)O[C@@H]2CO)cc1,-0.0357,-0.102 (inactive),0.037,-0.117,0.609,1.36,1.16,1.26,0.0872,1.02
